JMJD2A Tudor: qHTS Assay for Inhibitors of JMJD2A-Tudor Domain; Lysine-specific demethylase 4A (Homo sapiens), O75164; AlphaScreen JMJD2A-Tudor / H3K4me3 peptide binding; Potency, µM (highest dose often 114 µM), inactives show top-dose activity change, negative = inhibition, hits mostly inhibitors; 390,000 tested, 4.4% active; AID 504339, 2011; further: on the % scale 0 is the no-effect control and ±100 the full control effect; nearly all actives have a fitted effect of over 50% in size
GLS inh: qHTS for Inhibitors of Glutaminase (GLS) | Glutaminase kidney isoform, mitochondrial (Homo sapiens), O94925 | GLS enzymatic activity, qHTS titration | Potency, µM (series often up to 45.5 µM), for inactives: at the top dose activity change, negative = inhibition, actives largely listed as inhibitors | 410,000 tested, 0.21% active | AID 624170, 2012; further: on the % scale 0 is the no-effect control and ±100 the full control effect
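Two-point fluorescence kinetic (t0, 30 min RT) for hKGA; glutamate detected via glutamate oxidase–HRP–Amplex Red. Substrate: 1 mM L-glutamine solution; buffer 45 mM KH2PO4, pH 8.2.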
G9a inh: qHTS Assay for Inhibitors of Histone Lysine Methyltransferase G9a; Potency, µM (titrated, usually from 102 µM), for inactives: at the top dose activity, negative = inhibition, hits mostly inhibitors; Histone-lysine N-methyltransferase EHMT2 (Homo sapiens), Q96KQ7; G9a H3K9 monomethylation, AlphaScreen, 2 h; 350,000 tested, 8.8% active; further: on the % scale 0 is the no-effect control and ±100 the full control effect; nearly all actives have a fitted effect of over 75% in size
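Step 1: enzyme (final 20 nM) with compound, 15 min RT. Step 2: substrate peptide 500 nM and SAM 20 uM, 2 h RT. Step 3: anti-H3K9me1 antibody and AlphaScreen beads, 10 min, then plate read.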
HP1b binding inh: HTS for Inhibitors of HP1-beta Chromodomain Interactions with Methylated Histone Tails | AlphaScreen HP1-beta / biotin-H3K9me3 peptide binding | Potency, µM (top dose mostly 114 µM), without a hit: top-dose activity change, negative = inhibition, usual class: inhibitors | 390,000 tested, 0.56% active | Chromobox protein homolog 1 (Homo sapiens), P83916 | AID 540317, 2011; further: nearly all actives have a fitted effect of over 70% in size
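HP1-beta protein (50 nM final) preincubated 30 min at room temperature with biotinylated H3(1-18)K9me3 peptide (50 nM) in PBS pH 7.4, 0.01% Tween-20, then compound added for 30 min. AlphaScreen streptavidin donor/nickel chelate acceptor beads (10 ug/mL final), 30 min dark, luminescence read.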
L3MBTL1 block: qHTS Assay for the Inhibitors of L3MBTL1; AlphaScreen L3MBTL1–H3K9me1 peptide binding; Potency, µM (titrated, usually from 57.1 µM), without a hit: at the highest dose activity, negative = inhibition, actives largely listed as inhibitors; AID 485360, 2010; 230,000 tested, 0.66% active; Lethal(3)malignant brain tumor-like protein 1 (Homo sapiens), Q9Y468; further: on the % scale 0 is the no-effect control and ±100 the full control effect; nearly all actives have a fitted effect of over 60% in size
Target sequence (Q9Y468 whole entry, looked up): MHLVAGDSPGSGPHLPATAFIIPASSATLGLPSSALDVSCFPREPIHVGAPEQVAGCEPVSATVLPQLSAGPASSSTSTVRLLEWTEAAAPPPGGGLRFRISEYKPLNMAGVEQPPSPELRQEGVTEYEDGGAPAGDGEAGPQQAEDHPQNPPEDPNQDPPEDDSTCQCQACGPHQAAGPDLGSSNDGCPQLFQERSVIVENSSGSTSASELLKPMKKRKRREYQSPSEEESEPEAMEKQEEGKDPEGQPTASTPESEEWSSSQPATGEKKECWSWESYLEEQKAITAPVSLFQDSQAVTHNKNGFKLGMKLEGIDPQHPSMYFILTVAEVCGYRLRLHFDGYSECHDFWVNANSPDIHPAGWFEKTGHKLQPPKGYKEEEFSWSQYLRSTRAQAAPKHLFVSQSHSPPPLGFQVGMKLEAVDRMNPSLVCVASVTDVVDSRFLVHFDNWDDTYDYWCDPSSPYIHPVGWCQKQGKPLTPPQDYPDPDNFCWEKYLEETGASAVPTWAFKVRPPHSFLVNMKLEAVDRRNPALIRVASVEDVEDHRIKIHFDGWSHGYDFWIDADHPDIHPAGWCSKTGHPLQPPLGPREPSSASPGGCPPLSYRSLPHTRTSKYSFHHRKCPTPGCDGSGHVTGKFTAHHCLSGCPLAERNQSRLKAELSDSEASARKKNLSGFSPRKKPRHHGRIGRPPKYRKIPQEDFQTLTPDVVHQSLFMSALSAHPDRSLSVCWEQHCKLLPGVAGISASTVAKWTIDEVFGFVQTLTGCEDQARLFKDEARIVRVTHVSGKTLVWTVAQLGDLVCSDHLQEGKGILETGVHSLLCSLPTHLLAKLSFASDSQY
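AlphaScreen assay: L3MBTL1 (50 nM final) was preincubated 30 min at room temperature with biotinylated H3(1-15)K9me1 peptide (75 nM final), then 30 min with library compounds; streptavidin donor and nickel chelate acceptor beads (10 ug/mL final) added, 30 min dark.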
BAZ2B block: qHTS Assay for Inhibitors of BAZ2B | Potency, µM (top dose mostly 114 µM), for inactives: at the highest dose activity change, negative = inhibition, actives largely listed as inhibitors | AlphaScreen BAZ2B-H3K14Ac peptide displacement | 360,000 tested, 4.4% active; further: on the % scale 0 is the no-effect control and ±100 the full control effect; nearly all actives have a fitted effect of over 60% in size
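AlphaScreen displacement: compounds (up to 110uM) incubated 30 min at room temperature with a preformed 50 nM BAZ2B/50 nM biotinylated H3K14Ac peptide complex in PBS pH 7.4 with Tween-20. Donor and acceptor beads at 10 ug/mL final added, 20 min light-protected before reading.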
Numbers without * were called inactive; [ ] = another dose, or the depositor's remark. In the library only some 10% were active in any assay of this set; here they are far more common. The call rests on the fitted dose curve; in most records, active means well fitted curve in the direction sought with a large enough effect; inconclusive means small, poorly fitted or top-dose-only effect, or another doubt; inactive means no such curve, though single readings can be large; an effect the other way counts as inactive or inconclusive. Potency means the concentration at half of the fitted maximal effect.

Screening CSc1nsc(SCC(=O)NCc2ccccc2)n1 returned JMJD2A Tudor -14.7%, GLS inh 6.5%, G9a inh 39.8µM*, HP1b binding inh 31.3% and BAZ2B block 0.4%.
CCOC(=O)C1CCCN(C2=C(NS(=O)(=O)c3ccc(Br)cc3)C(=O)c3ccccc3C2=O)C1 (stereo not given) was read as JMJD2A Tudor 10µM*, GLS inh 14.3%, HP1b binding inh 10µM* and BAZ2B block 8.91µM*.
Screening COc1cc(Cl)c(C)cc1NC(=O)Cn1ncc2c([nH]c3ccccc32)c1=O returned JMJD2A Tudor -17.5%, GLS inh 1.6%, G9a inh -5.6%[59 µM], HP1b binding inh 17.1% and BAZ2B block -11.2%.
Screening CCN1CCN(c2nc(C)nc3c2sc(=S)n3C)CC1 returned JMJD2A Tudor inconclusive, GLS inh -10.8%, G9a inh 6.31µM*, HP1b binding inh -13.9%, L3MBTL1 block 11.5% and BAZ2B block -4.6%.
`COc1ccc(C2/C(=C(/O)c3ccc(F)cc3)C(=O)C(=O)N2c2ccccn2)cc1OC` (stereo not given) gave JMJD2A Tudor 17.8µM*, GLS inh inconclusive, G9a inh -10.1%, HP1b binding inh 22.9%, L3MBTL1 block 11.7% and BAZ2B block -1.9%.
For Clc1ccccc1CSc1nc(NCCc2ccccc2)c2ccccc2n1 the results were JMJD2A Tudor 8.0%, GLS inh 1.2%, G9a inh 2.6%[59 µM], HP1b binding inh 38.9% and BAZ2B block 11.0%.
For Cc1ccc(/C=C2\SC(=S)N(c3cccnc3)C2=O)o1 the results were JMJD2A Tudor -18.2%, GLS inh 4.4%, G9a inh inconclusive, HP1b binding inh 8.6% and BAZ2B block inconclusive.
Screening Cc1ccc(-c2nc(CS(=O)(=O)CC(=O)NCCc3ccccc3)c(C)o2)cc1 returned JMJD2A Tudor -13.8%, GLS inh -4.1%, G9a inh -2.4%[59 µM], HP1b binding inh 20.0% and BAZ2B block -1.7%.
For COC(=O)c1cc2oc3ccccc3c2n1Cc1c(F)cccc1Cl the results were JMJD2A Tudor -17.1%, GLS inh 2.6%, G9a inh 13.4%[59 µM], HP1b binding inh 36.8% and BAZ2B block 5.8%.
CCOC(=O)c1sc2ccccc2c1S(=O)(=O)NCc1ccccc1OC was read as JMJD2A Tudor -9.0%, GLS inh 4.1%, G9a inh 3.4%[59 µM], HP1b binding inh 32.0% and BAZ2B block 4.1%.
COC(=O)[C@@]1(Cc2ccc(F)cc2)[C@H]2c3cc(C(=O)N(C)C)n(CCF)c3C[C@H]2CN1C(=O)c1ccccc1 was read as GLS inh 1.7%.
Screening NC(=O)N/N=C/c1ccc(-c2ccc(S(=O)(=O)Nc3ncccn3)cc2)o1 returned JMJD2A Tudor -11.7%, GLS inh -3.1%, G9a inh 11.2µM*, HP1b binding inh 12.8%, L3MBTL1 block -22.9% and BAZ2B block -12.4%.
`CSc1nc2c(c(=O)[nH]c(=O)n2C)n1Cc1ccccc1` gave JMJD2A Tudor -6.9%, GLS inh 1.2%, G9a inh -5.3%, HP1b binding inh 28.3%, L3MBTL1 block 2.9% and BAZ2B block 1.6%.

Source: PubChem BioAssay (National Center for Advancing Translational Sciences (NCATS))
